# Data: PubChem BioAssay (NCATS)
# Records with an inconclusive call do not appear. The source made the active and inactive calls. Unless noted, no rule for the calls is given here.
# Experiments:
# [1] = qHTS profiling of the MIPE4 collection as inhibitors of Plasmodium falciparum (3D7) proliferation (AID 743344);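 also: scaled between DMSO vehicle wells and 0.29 µM artemisinin as full inhibition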; conditions: P. falciparum 3D7 in erythrocytes, SYBR Green DNA fluorescence, 72 h; at 28.5 µM unless noted
# In short: (§1)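 Erythrocytes infected with P. falciparum (0.3% parasitemia, 2.5% hematocrit) incubated with compounds 72 h at 37 C, 5% CO2. Lysis with saponin/Triton buffer containing SYBR Green I, overnight at room temperature in the dark; DNA fluorescence (485/535 nm) normalised to 0.29 uM artemisinin and DMSO.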
# [2] = qHTS profiling of the MIPE4 collection as inhibitors of Plasmodium falciparum (DD2) proliferation (AID 743345); conditions: P. falciparum Dd2 in erythrocytes, SYBR Green DNA, 72 h; at 28.5 µM unless noted
# In short: as §1
# [3] = qHTS profiling of the MIPE4 collection as inhibitors of Plasmodium falciparum (DD2) proliferation (Rep 2) (AID 743346); conditions: P. falciparum Dd2 in erythrocytes, SYBR Green DNA, 72 h; at 28.5 µM unless noted
# In short: as §1
# [4] = qHTS profiling of the MIPE4 collection as inhibitors of Plasmodium falciparum (HB3) proliferation (AID 743347);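 also: plate controls were DMSO vehicle wells for no effect and artemisinin wells for full effect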; conditions: P. falciparum HB3 in erythrocytes, SYBR Green DNA, 72 h; at 28.5 µM unless noted
# In short: as §1
# [5] = High-throughput drug toxicity screening in the BPDCN cell line Gen2.2 (AID 1224824); conditions: Gen2.2 BPDCN cells; at 45.8 µM (top of the series) unless noted
# In short: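 Readout is ATP luminescence from Gen2.2 cells after two days of drug exposure in serum-containing medium at 37 °C. Values express percent activity, with vehicle defining full signal and 9.2 uM bortezomib defining zero.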
# [6] = High-throughput drug toxicity screening in the BPDCN cell line Cal-1 (AID 1224825); conditions: Cal-1 BPDCN cell viability, qHTS; at 45.8 µM (top of the series) unless noted
# In short: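 Cal-1 cells, 500 per well in phenol-red-free RPMI with 10% FBS, exposed to compounds for 48 hours at 37C, 5% CO2. Viability read by CellTiter-Glo luminescence; percent activity normalized to DMSO (100%) and 9.2 uM bortezomib final (0%).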
# [7] = qHTS assay for measurement of the activity of small molecule inhibitors on Zika virus induced Caspase-3 activity in human iPSC derived neural progenitor cells (hNPCs) (AID 1224857; active = well fitted curve in the direction sought with a large enough effect; an effect the other way counts as inactive or inconclusive; also: nearly all actives have a fitted effect of over 65% in size; also: potency is read from the fitted curve at half-maximal effect)
# In short: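 hNPCs seeded 350 cells/well, cultured 16–20 h; compounds added 1 h before ZIKV (2 FFU/cell), 37 C 6 h. Caspase-Glo 3/7 luminescence after 30 min RT; % inhibition from induction scaled to uninfected (0%) and infected (100%) wells.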
# [8] = qHTS assay for measurement of the activity of small molecule inhibitors on Zika virus induced Caspase-3 activity in human astrocytoma cells (AID 1224859; active = well fitted curve in the direction sought with a large enough effect; an effect the other way counts as inactive or inconclusive;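 also: plate controls were ZIKV-infected untreated cells for no effect and uninfected cells for full effect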)
# In short: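 Luminescence read-out (Caspase-Glo 3/7, 30 min RT) of caspase activity in SNB-19 cells infected 6 h with ZIKV, 2 FFU/cell, after 1 h compound pretreatment; % inhibition from induction normalised to uninfected (0%) and infected (100%) wells.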
# [9] = qHTS Screen of the MIPE 4.0 Collection Against Ewings Sarcoma (EW8) (AID 1259255; active = well fitted curve in the direction sought with a large enough effect; an effect the other way counts as inactive or inconclusive; also: nearly all actives have a fitted effect of over 35% in size; also: potency is read from the fitted curve at half-maximal effect;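 as to viability: 100% = DMSO-treated cells and 0% = medium-only wells without cells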)
# In short: (§2)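 Viability screen: 48 h incubation at 37C, 95% humidity, 5% CO2 with serially titrated compound, followed by CellTiter-Glo readout.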
# [10] = qHTS Screen of the MIPE 4.0 Collection Against Ewings Sarcoma (TC32) (AID 1259256; active = well fitted curve in the direction sought with a large enough effect; an effect the other way counts as inactive or inconclusive; also: nearly all actives have a fitted effect of over 45% in size; also: potency is read from the fitted curve at half-maximal effect)
# In short: as §2
# [11] = qHTS Screen of the MIPE 4.0 Collection Against Ewings Sarcoma (RDES) (AID 1259252; active = well fitted curve in the direction sought with a large enough effect; an effect the other way counts as inactive or inconclusive; also: nearly all actives have a fitted effect of over 35% in size; also: potency is read from the fitted curve at half-maximal effect)
# In short: as §2
# [12] = qHTS Screen of the MIPE 4.0 Collection Against Ewings Sarcoma (TC71) (AID 1259253; active = well fitted curve in the direction sought with a large enough effect; an effect the other way counts as inactive or inconclusive; also: potency is read from the fitted curve at half-maximal effect; nearly all actives have a fitted effect of over 40% in size)
# In short: as §2
# [13] = P-glycoprotein substrates identified in KB-3-1 adenocarcinoma cell line, qHTS therapeutic library screen (AID 1346986; active = well fitted curve in the direction sought with a large enough effect; an effect the other way counts as inactive or inconclusive; also: nearly all actives have a fitted effect of over 60% in size)
# In short: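 Compounds were tested in dose-response against KB-3-1 and KB-8-5-11 cells at 37 degree C for 72 h, and viability was measured by luminescence. AC50 values came from curve fitting with class-based activity calls.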
# [14] = qHTS profiling for inhibitors of Plasmodium falciparum (HB3) proliferation (AID 743324; active = well fitted curve in the direction sought with a large enough effect; an effect the other way counts as inactive or inconclusive;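 also: 100% = DMSO vehicle wells and 0% = artemisinin-treated control wells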); conditions: Plasmodium falciparum HB3 blood-stage proliferation; at 28.7 µM (top of the series) unless noted
# In short: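 P. falciparum HB3 grown in erythrocytes (0.3% parasitemia, 2.5% hematocrit final) with compound for 72 h at 37 C, 5% CO2. Parasite DNA detected by SYBR Green after saponin/triton lysis overnight; normalized to 0.29 uM artemisinin and DMSO.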
# [15] = Identifying Small Molecule Inhibitors of Pancreatic Cancer Stem Cells (SN12C, Adherent) (AID 1259358; active = well fitted curve in the direction sought with a large enough effect; an effect the other way counts as inactive or inconclusive;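 also: cell survival measured after 48 h of compound exposure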)
# In short: (§3)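 Monolayer and spheroid cultures are compared. Spheroids form over 14 days in stem cell medium on hydrogel-coated low-attachment plates, then are exposed to compound for 48 h before CellTiter-Glo luminescence.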
# [16] = Identifying Small Molecule Inhibitors of Pancreatic Cancer Stem Cells (SN12C, Spheroid) (AID 1259360; active = well fitted curve in the direction sought with a large enough effect; an effect the other way counts as inactive or inconclusive; also: potency is read from the fitted curve at half-maximal effect;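 as to viability (% of control): 100% = DMSO-treated cells and 0% = wells without cells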); conditions: Potency: SN12C spheroid viability
# In short: (§4)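 Pre-formed 14-day tumor spheroids or adherent cells dosed and incubated 48 h, 37C, 5% CO2. Viability assessed by CellTiter-Glo.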
# [17] = Identifying Small Molecule Inhibitors of Pancreatic Cancer Stem Cells (A2780, Spheroid) (AID 1259357; active = well fitted curve in the direction sought with a large enough effect; an effect the other way counts as inactive or inconclusive;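 also: compound exposure lasted 48 h before the ATP luminescence read; 100% = DMSO treated cells and 0% = wells without cells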); conditions: Potency: A2780 spheroid viability
# In short: as §4
# [18] = Identifying Small Molecule Inhibitors of Pancreatic Cancer Stem Cells (Panc1, Spheroid) (AID 1259359; active = well fitted curve in the direction sought with a large enough effect; an effect the other way counts as inactive or inconclusive;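 also: potency is read from the fitted curve at half-maximal effect; compound exposure lasted 48 h before reading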)
# In short: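 Luminescent ATP readout (CellTiter-Glo) quantifies surviving cells after a 48 h drug incubation. Normalization uses DMSO wells as no inhibition and media-only wells as full inhibition; bortezomib served as positive control.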
# [19] = Identifying Small Molecule Inhibitors of Pancreatic Cancer Stem Cells (A278, Adherent) (AID 1259361; active = well fitted curve in the direction sought with a large enough effect; an effect the other way counts as inactive or inconclusive;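 also: viability read after 48 h compound exposure; nearly all actives have a fitted effect of over 35% in size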)
# In short: as §3
compound,measurement,setting,value
CN[C@@H]1[C@@H](O)[C@@H](O[C@@H]2[C@@H](O)[C@H](O[C@H]3O[C@H](CN)[C@@H](O)[C@H](O)[C@@H]3O)[C@@H](N)C[C@@H]2NC(=O)[C@@H](O)CN)OC[C@]1(C)O,"parasite growth, % of DMSO control",[1],94%
same,"parasite growth remaining, % of DMSO control (lower = more inhibition)",[2],99.3%
same,"parasite growth, % of control (lower = inhibition)",[3],90.7%
same,"growth, % of control",[4],53.1%
same,"cell viability, % of control (lower = more cytotoxic)",[5],111%
same,viability (% of control),[6],100%
same,Potency,[7],inactive
same,Potency,[8],inactive
same,Potency,[9],inactive
same,Potency,[10],inactive
Cc1cn([C@@H]2C[C@@H](O)[C@H](CO)O2)c(=O)[nH]c1=O,"cell viability, % of control (lower = more cytotoxic)",[5],159%
same,viability (% of control),[6],69.5%
same,Potency,[7],inactive
same,Potency,[8],inactive
same,Potency,[9],inactive
same,Potency,[10],inactive
CCC(=O)NCC[C@@H]1CCc2ccc3c(c21)CCO3,"parasite growth, % of DMSO control",[1],98.2%
same,"parasite growth remaining, % of DMSO control (lower = more inhibition)",[2],89.9%
same,"parasite growth, % of control (lower = inhibition)",[3],71.2%
same,"growth, % of control",[4],107%
same,"cell viability, % of control (lower = more cytotoxic)",[5],184%
same,viability (% of control),[6],117%
same,Potency,[7],inactive
same,Potency,[11],inactive
same,Potency,[9],inactive
same,Potency,[10],inactive
CCCCC[C@H](O)C=C[C@H]1[C@H](O)CC(=O)[C@H]1CC=CCCCC(=O)O,"parasite growth, % of DMSO control",[1],86%
same,"parasite growth remaining, % of DMSO control (lower = more inhibition)",[2],11.2%
same,"parasite growth, % of control (lower = inhibition)",[3],56.3%
same,"growth, % of control",[4],103%
same,"cell viability, % of control (lower = more cytotoxic)",[5],31.5%
same,viability (% of control),[6],23.7%
same,Potency,[7],inactive
same,Potency,[11],inactive
same,Potency,[12],18.7 µM (active)
same,Potency,[10],20.9 µM (active)
same,Potency,[13],inactive
Cc1nn(Cc2ccccc2Cl)c(C)c1CN(C)CC(O)COc1ccc(Cl)cc1 (centres undefined),"remaining proliferation (% of control), lower = more inhibition",[14],8.74%
same,"parasite growth, % of DMSO control",[1],9.8%
same,"parasite growth remaining, % of DMSO control (lower = more inhibition)",[2],18.8%
same,"parasite growth, % of control (lower = inhibition)",[3],16.7%
same,"growth, % of control",[4],7.87%
same,"cell viability, % of control (lower = more cytotoxic)",[5],18%
same,viability (% of control),[6],53.4%
same,Potency,[7],inactive
same,Potency,[11],23.5 µM (active)
same,Potency,[12],23.5 µM (active)
same,Potency,[10],23.5 µM (active)
same,Potency,[15],inactive
same,Potency,[16],inactive
NC(=O)c1ncn([C@@H]2O[C@H](CO)[C@@H](O)[C@@H]2O)n1,"cell viability, % of control (lower = more cytotoxic)",[5],109%
same,viability (% of control),[6],73.5%
same,Potency,[7],inactive
same,Potency,[11],inactive
same,Potency,[9],inactive
same,Potency,[10],inactive
CC1=C[C@@H]2[C@@H]([C@@H](O)C[C@@]3(C)[C@H]2C[C@@H](C)[C@]3(O)C(=O)CO)[C@@]2(C)Cc3cnn(-c4ccccc4)c3C=C12,"remaining proliferation (% of control), lower = more inhibition",[14],0.0764%
same,"parasite growth, % of DMSO control",[1],33.4%
same,"parasite growth remaining, % of DMSO control (lower = more inhibition)",[2],8.93%
same,"parasite growth, % of control (lower = inhibition)",[3],46.9%
same,"growth, % of control",[4],11.6%
same,"cell viability, % of control (lower = more cytotoxic)",[5],24.4%
same,viability (% of control),[6],32.5%
same,Potency,[7],inactive
same,Potency,[10],23.5 µM (active)
same,Potency,[17],inactive
same,Potency,[18],20.9 µM (active)
same,Potency,[16],26.4 µM (active)
same,IC50 (viability decrease),[19],20.9 µM (active)
N#Cc1ccc(Oc2ccc3c(c2)COB3O)cc1,"parasite growth, % of DMSO control",[1],35.7%
same,"parasite growth remaining, % of DMSO control (lower = more inhibition)",[2],91.9%
same,"parasite growth, % of control (lower = inhibition)",[3],38.3%
same,"growth, % of control",[4],24.2%
same,"cell viability, % of control (lower = more cytotoxic)",[5],210%
same,viability (% of control),[6],98.9%
same,Potency,[7],inactive
same,Potency,[11],inactive
same,Potency,[10],inactive
C[C@H](c1ccc(F)cc1CCCC(=O)O)N(c1cc(F)ccc1F)S(=O)(=O)c1ccc(Cl)cc1,"parasite growth, % of DMSO control",[1],48.3%
same,"parasite growth remaining, % of DMSO control (lower = more inhibition)",[2],42.9%
same,"growth, % of control",[4],47.7%
same,"cell viability, % of control (lower = more cytotoxic)",[5],144%
same,viability (% of control),[6],92.6%
same,Potency,[7],inactive
same,Potency,[8],inactive
CCN1CCC(n2cc(CNc3cc(Cl)c4ncc(C#N)c(Nc5ccc(F)c(Cl)c5)c4c3)nn2)CC1,"parasite growth, % of DMSO control",[1],12.9%
same,"parasite growth remaining, % of DMSO control (lower = more inhibition)",[2],12.5%
same,"parasite growth, % of control (lower = inhibition)",[3],12.3%
same,"growth, % of control",[4],7.52%
same,"cell viability, % of control (lower = more cytotoxic)",[5],35.5%
same,viability (% of control),[6],36.8%
same,Potency,[7],18.7 µM (active)
same,Potency,[9],20.9 µM (active)
same,Potency,[10],18.7 µM (active)
